# Shiga toxin inh: Shiga toxin inhibition | Vero cells, Shiga toxin protein synthesis inhibition reporter | inhibition, % at 38.7 µM | hit rate 9.2% among 290,000; in the data active = inhibition mostly above about 28%, no sharp cut-off; inactive = mostly below about 43%; note: 0% is about no effect
# Pf growth 96h: inhibits malaria parasite growth, 96 h; hit rate 6.9% among 320,000; P. falciparum luciferase reporter growth, 96 h; AID 504834; Potency, µM (top dose mostly 28.7 µM), inactives show at the highest dose activity change, negative = inhibition, actives largely listed as inhibitors; note: potency is the fitted concentration of half-maximal effect; % is set by controls: 0 for no effect and ±100 for the full control effect
#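 Parasite growth measured via integrated firefly luciferase reporter in P. falciparum. Infected erythrocytes at 2% hematocrit, 0.05% parasitemia final were treated 96 hours at 37 C under 5% CO2, and luminescence was read.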
# Pf growth 48h: inhibits P. falciparum growth in the first generation, 48 h. P. falciparum luciferase growth in erythrocytes, 48 h. Potency, µM (highest dose often 28.7 µM), without a hit: top-dose activity change, negative = inhibition, usual class: inhibitors. hit rate 5.9% among 310,000. AID 504832; note: potency is the fitted concentration of half-maximal effect; % is set by controls: 0 for no effect and ±100 for the full control effect
#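 First compound was added to culture medium, then infected red cells at 0.1% parasitemia and 2% hematocrit (final). After incubation at 37 C under 5% CO2, luciferase detection reagent was dispensed and light output recorded.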
# Lassa entry inh: Lassa virus entry inhibition. Lassa virus pseudotype entry inhibition, cell reporter. Potency, µM (doses to about 37.9 µM), for the others: top-dose activity change, negative = inhibition, actives largely listed as inhibitors. hit rate 1.2% among 300,000; calls by dose curve; tested in HEK293 cells; note: potency is the fitted concentration of half-maximal effect; % is set by controls: 0 for no effect and ±100 for the full control effect; nearly all actives have a fitted effect of over 50% in size
# MARV entry inh: Marburg virus entry inhibition. hit rate 1.8% among 300,000. AID 540276. Marburg virus pseudotyped entry inhibition, cell reporter. Potency, µM (doses to about 37.8 µM), inactives show at the top dose activity change, negative = inhibition, usual class: inhibitors; calls by dose curve; tested in HEK293 cells; note: potency is the fitted concentration of half-maximal effect; % is set by controls: 0 for no effect and ±100 for the full control effect
# CHX counter: counter-screen for Shiga toxin inhibitors: cycloheximide protein synthesis inhibition; max response, %; cell reporter, cycloheximide protein synthesis inhibition counterscreen; hit rate 12% among 300,000; AID 2314; in the data active = max response mostly above about 13%, no sharp cut-off; inactive = mostly below about 14%; note: read at 38.3 µM for the half of the compounds with a filed dose; 0% is about no effect
# An asterisk follows results filed as active; i = inactive; u = inconclusive; x = not tested or not shown; + = active, no number; ! = not confirmed by another sample; [ ] = dose if it differs, or a comment. In the library only some 19% were active in any assay of this set; here they are far more common. Unless noted, calls come from the whole dose curve; as a rule, active = well fitted inhibition curve with a large enough effect; inconclusive = small, poorly fitted or top-dose-only effect, or another doubt; inactive = no such curve, though single readings can be large or run the other way.
SMILES,Shiga toxin inh,Pf growth 96h,Pf growth 48h,Lassa entry inh,MARV entry inh,CHX counter
COc1ccc2nc(NC(=O)c3ccccc3C(=O)O)sc2c1,-4.1,5.6%,-83.6%,x,x,8.8
CCN(CC)C(=S)NC(=O)c1ccc(OC)c(Br)c1,-3.0,-15.4%,u,u,19.5%,-1.0
Cc1c(OCC(=O)NCCCn2ccnc2)ccc2c3c(c(=O)oc12)CCC3,1.2,u,-10.8%,x,x,-1.8
COc1ccc2cnn(CCOc3ccccc3)c(=O)c2c1OC,59.2,13.8%,159.4%,u,u,34.0*
CN1CCN(C(=O)C2CCN(S(=O)(=O)c3ccccc3[N+](=O)[O-])CC2)CC1,x,u,-14.0%,x,x,x
Cc1cc(C(=O)CCl)c(C)n1CCc1ccc(Cl)cc1,32.5,8.28µM*,u,u,u,11.2
COc1ccc(CC(=O)NCc2ccc3c(c2)cc(C)n3C)cc1OC,-4.4,u,-10.1%,x,x,1.5
COc1cccc(-c2nc(NCc3ccco3)c3ccccc3n2)c1O,-16.2,u,u,u,16.9%,-2.3
COc1cc(NC(=O)CN(C)S(=O)(=O)c2cccs2)cc(OC)c1,-8.1,-14.4%,37.0%,x,x,8.3
CCOC(=O)c1ccccc1NC(=O)CN(c1ccccc1OCC)S(C)(=O)=O,-6.3,10.7%,9.28µM*,10.4%,u,-2.8
Cn1nc(-c2ccccc2)cc1NC(=O)c1ccccc1,18.9,36.6%,43.1%,-0.7%,-2.3%,11.6*
Oc1ccc(COCc2ccccc2)c2cccnc12,147.3*,4.15µM*!,3.29µM*,u,u,68.1*
CCOC(=O)c1ccc(NC(=O)C2CCCN(c3cnccn3)C2)cc1 (stereo unspecified),34.0*,17.9%,13.9%,u,0.4%[46.1 µM],28.9*
COc1ccccc1NC(=O)CSc1nnc(-c2ccoc2C)o1,x,407.6%,275.3%,x,x,x
O=C(CSc1nccn1Cc1ccccc1)Nc1ccccc1,33.1*,-11.8%,-1.7%,16.6%,5.1%,17.7*
CCN1CCN(C(=O)c2cc3c(=O)n(C)c4ccccc4c3n2C)CC1,14.1,-6.3%,u,x,x,-4.3
CCOc1cc(CNCCc2c[nH]c3ccccc23)cc(Cl)c1OCC(N)=O,4.4,4.65µM*,u,x,x,-1.9
CC(C)CN1CCN(Cc2c[nH]c3ccccc23)CC1CCO (stereo unspecified),x,9.28µM*,9.5%,x,x,-4.8
N#Cc1nc(-c2cccs2)oc1NCCc1ccccc1,74.2*,-19.3%,x,3.9%,-19.5%[46.1 µM],33.8
C/C=C/c1ccc(OCCOc2cccc3cccnc23)c(OC)c1,36.1,4.9%,39.1%,22.0%,4.3%,21.6*
COc1cc2c(cc1NC(=O)C1CCCO1)oc1ccccc12 (stereo unspecified),133.6*,x,150.1%,108.1%[14.3 µM],8.7%,50.1*
COc1cccc2cc(C(=O)NCc3ccccn3)c(=O)oc12,37.6,u,6.1%,-0.5%,20.5%,23.0*
CCOC(=O)c1ccc(NC(=S)N2CCN(C)CC2)cc1,15.7,u,-1.0%,-21.7%,18.0%,8.3
CCOC(=O)c1c[nH]n(-c2ccccc2)c1=O,29.8*,11.9%,33.8%,4.7%[46.1 µM],0.4%[46.1 µM],19.5
C/C(CC(=O)C(F)(F)F)=N\NC(=O)/C(C#N)=C/N(C)C,-7.4,3.4%,32.4%,x,x,-5.4
SMILES,Shiga toxin inh,Pf growth 96h,Pf growth 48h,Lassa entry inh,MARV entry inh,CHX counter
COc1ccc(N2CC(NC(=O)c3ccco3)CC2=O)cc1OC (stereo unspecified),x,x,x,-2.1%[46.1 µM],x,x
O=C(NCC1CCCO1)c1cc2cc(Cl)ccc2[nH]1 (stereo unspecified),43.4*,0.6%,12.8%,-0.5%,u,32.5*
CCN(CC)CCN(Cc1cc2cc3c(cc2[nH]c1=O)OCCO3)C(=S)NCC1CCCO1 (stereo unspecified),12.2,-0.7%,-8.6%,11.2%[46.1 µM],6.4%[46.1 µM],8.8
Cn1cc(Br)c(C(=O)NNC(=O)c2ccc(Br)cc2)n1,+,u,103.3%,3.4%,22.3%,35.3*
COc1ccc(C(=S)N2CCN(c3ccccc3C)CC2)cc1,14.0,8.28µM*,u,x,x,-1.4
COc1ccc(C(=O)CC(=O)C(=O)Nc2ccccc2)cc1,36.0,-2.8%,9.8%,x,x,21.9
O=C(Nc1ccccc1F)c1cccc(C(=O)Nc2ccccc2F)c1,19.4,u,120.6%,19.1%[46.1 µM],u,13.9
COc1ccc(COC(=O)c2ccc(Br)c(S(=O)(=O)N3CCOCC3)c2)cc1F,x,u,3.29µM*,u,u,x
CC(CC1CC(C)(C)OC1=O)C(=O)Nc1nncs1 (stereo unspecified),-7.7,u,x,29.4%,24.8%,-4.8
CC(=O)NC(c1cccs1)c1cc(F)c2cccnc2c1O (stereo unspecified),x,4.7µM*,2.9µM*,x,x,x
CN1CCN(CC(=O)Nc2ccc(OC(F)(F)F)cc2)CC1,-4.0,-14.2%,-6.5%,u,u,5.0
Cc1ccc(S(=O)(=O)NCc2ccccc2)cc1C(=O)N1CCCCCCC1,x,-0.3%,-11.9%,-30.8%,u,x
COc1cc2c(cc1NC(=O)C(C)OC(=O)C1CC(=O)N(Cc3ccco3)C1)oc1ccccc12 (stereo unspecified),72.5,123.4%,x,11.8%,-23.0%,38.4*
CC12CCC=CC1C(c1ccc3ccccc3c1Br)N(Cc1ccccc1)C2=O (stereo unspecified),-2.9,x,x,x,x,10.0
Cc1ccccc1NS(=O)(=O)c1cc(C(=O)Nc2ccccc2-c2ccccc2)ccc1Cl,-9.0,-15.9%,u,u,-6.6%,1.2
C#CCOCCOCCOCCNc1nc(N2CCN(C(=O)CCCCCCCCCCNC(=O)[C@H](CCCCN)n3cc(CCO)nn3)CC2)nc(N2CCN(C(=O)CCCCCCCCCCNC(=O)[C@H](CCCCN)n3cc(CCO)nn3)CC2)n1,x,7.38µM*,4.15µM*,x,x,x
CC(C)OC(=O)c1ccc(COC(=O)c2cnccn2)cc1,48.5,9.8%,-1.6%,-0.5%,10.3%[46.1 µM],5.7
O=C(CN1C(=O)c2ccccc2C1=O)N1CCN(c2ccccc2)CC1,-2.2,25.8%,5.0%,2.7%,0.0%,3.3
CC(C)Cn1c(N)c(C(=O)CSc2ccccc2)c(=O)n(C)c1=O,17.8,1.5%,21.4%,0.9%,u,2.7
CC(C)Cn1c(SCC(=O)c2ccc(Cl)s2)nnc1-c1ccco1,72.4,11.7µM*,x,u,-18.6%,32.9*
CCc1ccc(NC(=O)N(C2CCC(C)CC2)C2CCN(C(C)=O)CC2)cc1 (stereo unspecified),67.5*,u,-2.6%,15.8%,27.8%,30.9*
COc1ccc2c(c1)C(=O)OC2CC(=O)O (stereo unspecified),-9.4,i,4.6%,-4.3%,13.7%,7.9
O=C(CCc1c[nH]c2ccccc12)NCC1CCCO1 (stereo unspecified),27.0,31.8%,12.7%,7.4%,9.3%,-1.7
Cc1nc2ccccc2n1-c1ccccc1,-0.8,-15.6%,-0.7%,u,-17.1%[46.1 µM],-2.2
Cc1ccc(Nc2nc(C3CC3)cs2)cc1,52.5*,86.6%,35.6%,-6.3%,-19.7%,33.2*
COc1ccc(S(=O)(=O)N(CC(=O)NCc2ccco2)c2ccccc2)cc1,-8.4,u,x,0.0%,-3.7%,0.7
COc1ccc(-c2nnc(-c3ccccc3)o2)cc1OC,52.9*,2.4%,203.7%,x,x,50.6*

# Bioassay records: PubChem BioAssay, National Center for Advancing Translational Sciences (NCATS)
